From the supplement of paper PMC3545927
This is one part of the list. How many sequences the whole screen found active is unknown.

Target: furin, P09958
Assay: furin cleavage Z-score vs untreated control; higher = more cleavage, active = 3.5 or more, inactive = 1 or less, 8 variable residues between constant flanks
Summary of the method: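 Abundance of DNA freed from bead-bound 8-mer peptide–cDNA fusions by purified furin was measured as sequencing read counts after PCR adapter tagging. Cutting ran 7.5, 15 or 30 min in 0.01 ml of 50 mM HEPES pH 7.5 with CaCl2 and NaCl at 1:10 enzyme:substrate. The cleavage Z-score expresses these log counts against furin-free reactions after lowess adjustment and median absolute deviation scaling.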

Sequence of furin, P09958 (P09958 whole entry): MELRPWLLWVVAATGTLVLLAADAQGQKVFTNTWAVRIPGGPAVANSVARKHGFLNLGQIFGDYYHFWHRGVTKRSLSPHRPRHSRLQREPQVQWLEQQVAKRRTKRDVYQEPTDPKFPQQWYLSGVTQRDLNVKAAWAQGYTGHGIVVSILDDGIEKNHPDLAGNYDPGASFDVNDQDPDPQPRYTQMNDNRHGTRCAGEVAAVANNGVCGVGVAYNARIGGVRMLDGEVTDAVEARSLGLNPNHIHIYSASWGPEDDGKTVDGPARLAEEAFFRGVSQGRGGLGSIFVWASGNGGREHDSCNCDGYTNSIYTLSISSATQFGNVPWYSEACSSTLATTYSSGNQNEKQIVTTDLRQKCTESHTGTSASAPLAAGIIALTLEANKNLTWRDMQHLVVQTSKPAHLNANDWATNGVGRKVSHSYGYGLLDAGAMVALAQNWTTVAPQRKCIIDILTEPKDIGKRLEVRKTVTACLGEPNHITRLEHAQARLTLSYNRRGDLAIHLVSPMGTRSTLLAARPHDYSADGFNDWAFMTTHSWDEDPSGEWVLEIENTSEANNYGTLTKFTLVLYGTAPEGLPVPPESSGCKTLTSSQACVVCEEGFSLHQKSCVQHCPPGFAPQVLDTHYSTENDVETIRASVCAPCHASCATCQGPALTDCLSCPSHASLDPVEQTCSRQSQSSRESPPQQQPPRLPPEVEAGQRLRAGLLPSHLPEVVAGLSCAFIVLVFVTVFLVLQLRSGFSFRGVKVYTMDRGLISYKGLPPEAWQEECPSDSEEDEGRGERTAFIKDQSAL

Sequence | furin cleavage Z-score (7.5 min) | furin cleavage Z-score (15 min) | furin cleavage Z-score (30 min)
CAVVCCSHSYAGNASASA [HC2055] | 1.14 | -0.432 (inactive) | 0.703 (inactive)
CAGEECSQHLAGNASASA [HC1676] | 0.0385 (inactive) | 1.42 | -0.903 (inactive)
CARRRRDLGSAGNASASA [FS-2517] | 10.6 (active) | 10 (active) | 9.26 (active)
CANEITLTHPAGNASASA [HC977] | -0.433 (inactive) | 0.337 (inactive) | 0.088 (inactive)
CAVNSWLGNIAGNASASA [HC1573] | 1.52 | 0.0684 (inactive) | -1.01 (inactive)
CARPPLGNWFAGNASASA [HC432] | 1.77 | 0.979 (inactive) | -0.0677 (inactive)
CAKRKRWTGQAGNASASA [FS-2478] | 1 | 4.62 (active) | 4.37 (active)
CANKKRKARWAGNASASA [FS-1238] | 6.93 (active) | 7.47 (active) | 9.18 (active)
CAWEKRSRGQAGNASASA [FS-2625] | -0.652 (inactive) | -0.795 (inactive) | -0.906 (inactive)
CAAKERLKRKAGNASASA [FS-213] | 9.07 (active) | 9.78 (active) | 9.62 (active)
CAQWARYARWAGNASASA [FS-484] | -0.0806 (inactive) | 1.37 | 2.8
CALSKRKKRKAGNASASA [FS-827] | 8.35 (active) | 9.52 (active) | 8.96 (active)
CANKKRGGTAAGNASASA [WN4] | -1.48 (inactive) | -0.337 (inactive) | -0.0754 (inactive)
CADPKRTIGQAGNASASA [FS-1982] | 0.168 (inactive) | -0.891 (inactive) | -1.67 (inactive)
CARKERRKHKAGNASASA [FS-2959] | -0.0944 (inactive) | -0.106 (inactive) | 0.503 (inactive)
CATTCCSGSWAGNASASA [HC1880] | -0.863 (inactive) | -1.92 (inactive) | -0.734 (inactive)
CAQVPCHRPSAGNASASA [HC2322] | 0.276 (inactive) | 1.25 | 1.48
CAKKKRVVPKAGNASASA [FS-2122] | -1.74 (inactive) | -0.376 (inactive) | -0.937 (inactive)
CAKNMRRKRKAGNASASA [FS-1222] | 9.63 (active) | 9.29 (active) | 7.84 (active)
CAKRKRSKRKAGNASASA [FS-1223] | 10.8 (active) | 10.5 (active) | 8.25 (active)
CAKKKRKFSKAGNASASA [FS-2866] | -0.0204 (inactive) | -0.905 (inactive) | -0.0235 (inactive)
CAKKKRKKRKAGNASASA [FS-673] | 4.92 (active) | 5.01 (active) | 5.6 (active)
CAKKKRRKRKAGNASASA [FS-1218] | 5.44 (active) | 7 (active) | 6.09 (active)
CAGRSHSKRKAGNASASA [FS-245] | 1.44 | 0.295 (inactive) | 1.58
CAKKKRAACKAGNASASA [FS-2541] | 0.497 (inactive) | -0.617 (inactive) | 1.88
CALGALTGTYAGNASASA [HC631] | -0.145 (inactive) | 0.814 (inactive) | 0.51 (inactive)
CAVFPDLGVRAGNASASA [HC1451] | -2.35 (inactive) | -0.19 (inactive) | 0.302 (inactive)
